Source: PubChem BioAssay AID1259415 (National Center for Advancing Translational Sciences (NCATS), 2018)
Several values for one entry are separate records, joined by “and”; a condition that tells them apart may be missing. Equal entries are not always repeated. About 18,000 (4.4%) of roughly 410,000 compounds were called active. Inconclusive results (about 7%) are left out. Rule as the data show it: active = activity change below about -60%; inconclusive = no clear call, values can overlap the other calls; inactive = above about -39%. The sample as a whole holds a higher share of actives than the screen did. Some compounds were tested as several samples or in several runs, with calls that do not always agree.

Test: qHTS Assay for inhibitors of the human cytomegalovirus (HCMV)
Details: HFF cells, HCMV-luciferase reporter, 72 h; at 57.5 µM; stronger effect = lower value
How it was run: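 Compounds were evaluated in HFFs infected with an HCMV luciferase reporter virus (MOI 1 PFU/cell). Luciferase in lysates collected 72 h post infection served as the replication measure.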
% is scaled to controls: 0 for no effect and ±100 for the full control effect.

| Compound | activity change, negative = inhibition |
| --- | --- |
| Cc1ccc(C)c(S(=O)(=O)c2nnn3c2nc(N2CCOCC2)c2sccc23)c1 | 28.6% (inactive) |
| CCOc1ccc(-c2cc(C)n3nc(C(=O)Nc4ccc(C)c(C)c4)cc3n2)cc1 | -5.97% (inactive) |
| CCOC(=O)CN(C(=O)COc1nc(-c2ccccc2)cc(C)c1C#N)c1ccc(F)cc1 | -37.6% (inactive) |
| CCOC(=O)C1=C(C)NC(C)=C(C(=O)OCC)C1c1ccccn1 | 1.28% (inactive) and -98.9% (active) |
| c1ccc2c(C[n+]3csc4ccccc43)cccc2c1 | 91.5% (inactive) |
| CCOC(=O)c1ccc(NC(=O)C2CC(=O)NC(=Nc3ccc(C)c(C)c3)S2)cc1 (centres undefined) | -14.2% (inactive) |
| O=C(Nc1ccc(OC(F)(F)F)cc1)c1cc2c(=O)n3ccccc3nc2s1 | -5.91% (inactive) |
| COc1ccc2c(c1)CC[C@@H]1[C@@H]2CC[C@]2(C)C(=O)CC[C@@H]12 | -18.8% (inactive) |
| c1ccc2c(c1)OCC(c1nn3cnnc3s1)O2 (centres undefined) | -4.38% (inactive) |
| COc1ccc(S(=O)(=O)NCC(c2ccc(N(C)C)cc2)N2CCc3ccccc32)cc1OC (centres undefined) | 34.1% (inactive) |
| COc1ccc(CNC(=O)c2ccc3c(c2)nc2n3CCOC2)c(OC)c1 | 2.67% (inactive) |
| COc1ccccc1N1CCN(C(=O)c2cc(=O)c3cc(C)cc(C)c3o2)CC1 | -72.5% (active) |
| CC1CCCCN1Cc1c(O)ccc2c(=O)c(-c3cccc(Cl)c3)c(C(F)(F)F)oc12 (centres undefined) | 11.3% (inactive) |
| COc1ccccc1OCCNc1cc(N2CCOCC2)ccc1[N+](=O)[O-] | 63.8% (inactive) |
| O=C1/C(=C/c2ccc(F)cc2)SC(=S)N1CCCC(=O)N1CCCCC1CCO (centres undefined) | -100% (active) |
| Cc1ccc2oc3c(c(=O)c2c1)C(c1ccc(O)cc1)N(Cc1ccc2c(c1)OCO2)C3=O (centres undefined) | -1.21% (inactive) |
| CC(NCCc1ccc(S(N)(=O)=O)cc1)C(=O)NCc1ccccc1 (centres undefined) | -27.8% (inactive) |
| COC(=O)c1nc2n(n1)C(c1ccc([N+](=O)[O-])cc1)C(C(=O)Nc1ccc(Cl)cc1)=C(C)N2 (centres undefined) | 5.33% (inactive) |
| NS(=O)(=O)c1ccc(CCNC(=O)COC(=O)COc2cccc(C(F)(F)F)c2)cc1 | -3.4% (inactive) |
| COc1ccc(C(=O)NN2C(=O)C3C(c4ccccc4)C=CC(c4ccccc4)C3C2=O)cc1 (centres undefined) | -63% (active) |
| COc1ccc(-c2nn(CC(=O)NC3CCCC3)c3c2cnc2ccc(F)cc23)cc1 | 35.7% (inactive) |
| COc1ccc(OCC(O)CNC(=O)Nc2ccc(Cl)cc2)cc1 (centres undefined) | -6.88% (inactive) |
| Cc1cc2c(cc3c(SCc4cccc(Cl)c4)nnc(C)n32)o1 | 4.43% (inactive) |
| Cc1oc2c(c1C(=O)Nc1ccc(F)c(F)c1)C1=NCCN1C=N2 | -2.2% (inactive) |
